# According to the supplement of paper PMC3334620:
# Over roughly 33,000 sequences, “E-score (-0.5 to 0.5)” has its median near -0.012; the highest 2% begin near 0.29. The entries come from a sample that favours the highest values as a whole.
# Molecular target: T1, Ybr033w (UniProt P38073)
# T1 sequence: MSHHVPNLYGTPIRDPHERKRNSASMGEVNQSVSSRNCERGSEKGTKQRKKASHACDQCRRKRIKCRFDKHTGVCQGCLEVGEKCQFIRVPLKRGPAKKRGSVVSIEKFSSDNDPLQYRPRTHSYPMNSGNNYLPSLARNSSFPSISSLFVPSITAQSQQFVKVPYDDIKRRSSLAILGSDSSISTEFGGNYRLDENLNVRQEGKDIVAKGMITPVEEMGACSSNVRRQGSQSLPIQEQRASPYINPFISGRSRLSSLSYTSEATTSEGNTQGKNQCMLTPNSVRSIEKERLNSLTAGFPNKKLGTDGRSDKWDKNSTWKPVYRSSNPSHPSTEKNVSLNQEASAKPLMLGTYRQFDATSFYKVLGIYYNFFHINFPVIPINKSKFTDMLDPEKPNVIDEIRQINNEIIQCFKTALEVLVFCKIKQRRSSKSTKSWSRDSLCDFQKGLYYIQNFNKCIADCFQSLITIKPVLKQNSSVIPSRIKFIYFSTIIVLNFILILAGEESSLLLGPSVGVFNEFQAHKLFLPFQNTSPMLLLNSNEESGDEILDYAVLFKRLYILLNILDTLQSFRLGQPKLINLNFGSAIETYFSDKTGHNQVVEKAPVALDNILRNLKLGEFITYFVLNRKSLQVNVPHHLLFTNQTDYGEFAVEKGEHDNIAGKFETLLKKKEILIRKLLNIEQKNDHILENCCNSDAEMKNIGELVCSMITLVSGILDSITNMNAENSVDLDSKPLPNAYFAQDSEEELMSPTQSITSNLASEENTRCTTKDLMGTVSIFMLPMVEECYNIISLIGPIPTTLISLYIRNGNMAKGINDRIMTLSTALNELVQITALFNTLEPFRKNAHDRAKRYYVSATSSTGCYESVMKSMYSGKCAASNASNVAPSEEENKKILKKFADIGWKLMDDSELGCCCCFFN
# Assay: PBM E-score (8-mer binding enrichment) (E-score (-0.5 to 0.5)); higher = stronger / more preferred TF binding
# Settings: protein concentration: 200 nM; construct: GST-full length
# Experimental: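 Universal 'all 10-mer' protein binding microarrays (Agilent AMADID 015681) probed with GST-tagged S. cerevisiae TFs (full-length or DBD) made by in vitro transcription/translation (PURExpress), about 100-200 nM. Bound TF was detected with fluorescent anti-GST. Each ungapped 8-mer (which stands for itself and its reverse complement) is scored by the PBM enrichment score (E-score), a modified Wilcoxon-Mann-Whitney statistic from -0.5 to +0.5, computed with the Universal PBM Analysis Suite. Scale: above 0.35 generally sequence-specific binding.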
row,Sequence,PBM E-score
1,CCACGCTC,-0.126
2,GACAGATA,0.0702
3,CGAAAATC,0.222
4,TAAATTAA,0.283
5,TAAGTGAA,0.293
6,AATTACTC,0.328
7,AATGTAAT,0.272
8,AATGCGAT,-0.0207
9,CAGCCTAG,0.0256
10,AGGCAAAA,0.222
11,ATCGAGCG,-0.089
12,GAAATTGA,0.289
13,ATATCTTG,0.288
14,ATATTACC,0.227
15,ACAAATAA,0.265
16,CCGCGCGG,0.104
17,ATAATACG,0.187
18,CAAAAATC,0.236
19,ATGGAACA,0.182
20,TCTCCAGA,-0.189
21,AATTTTTA,0.256
22,AAGGGGCT,-0.163
23,ATATCTTA,0.281
24,GGATAAGA,-0.0485
25,AATTAAGC,0.169

row,Sequence,PBM E-score
1,AAACTTCG,0.0988
2,CTGCACAG,-0.0409
3,GGGGCCAA,-0.123
4,CGACAAAC,0.0224
5,ATTTACCG,0.132
6,AACCCCGA,-0.0425
7,AAAAGTTT,0.266
8,ATTATCCA,0.341
9,CACACTAA,0.299
10,AGATTGAC,0.0305
11,GAATTAAC,0.249
12,CATTAAAA,0.319
13,GATTATTA,0.298
14,ATTTCCGA,0.247
15,CATTGAAC,0.124
16,GAGTAATA,0.334
17,CTTTGGTC,0.0811
18,GGTGGAAA,-0.00937
19,CGAATAAC,0.07
20,ATATCAGA,0.289
21,AGCCCTGG,-0.252
22,CTAAATTC,0.204
23,TCGATAAA,0.167
24,ACTATTCG,0.177
25,GCCCTCTA,-0.176

row,Sequence,PBM E-score
1,CAATAATA,0.292
2,CAAGCGTA,0.093
3,GACCTCCC,-0.249
4,AGGGTGAT,-0.055
5,AATCAATC,0.0849
6,TAATTAAA,0.276
7,ATACATAC,0.0684
8,TGAAGGAA,0.211
9,AAGTATAT,0.302
10,AGTACCGG,-0.182
11,ACAAATTG,0.0817
12,AACTTGAA,0.251
13,ACTGGATG,-0.0668
14,CTTCGTAC,-0.103
15,AACATAAA,0.11
16,AGGATCAC,-0.0786
17,AACAATTG,0.115
18,ATCCATGC,0.0934
19,ATCGCTAA,0.0959
20,GAAAATTC,0.285
21,CTACTGGC,-0.052
22,CTGATTAA,0.22
23,CCACCTCA,-0.134
24,AAACTGCA,0.146
25,AATCCAGA,0.295

row,Sequence,PBM E-score
1,ATTATTTA,0.373
2,CCAATTTA,0.203
3,AATTTTCC,0.468
4,CGCCGCAC,-0.233
5,GTGGCTGA,-0.183
6,ATACATAA,0.309
7,TCGAATAA,0.193
8,AAAAAATT,0.237
9,ATCATTTC,0.258
10,TTCGCAAA,0.225
11,ACCAAGCC,-0.0301
12,ACCAGAGA,0.0781
13,ACGGAACT,0.0148
14,CATTACGA,0.0351
15,TGATATAA,0.179
16,AAATAAGT,0.295
17,ACAGCTAG,-0.105
18,CGAATTCA,-0.00151
19,GTGTATTA,0.28
20,ATCAGAAA,0.044
21,CTGAACAG,0.00549
22,CTATATTA,0.284
23,CAAAATTA,0.182
24,ACATATTG,0.193
25,ACCTCGGA,0.0486

row,Sequence,PBM E-score
1,AAGATAAA,0.257
2,GGAGCGCC,-0.27
3,CCAGAGCA,-0.0441
4,AGGGATAT,0.0785
5,ACGTCAGG,-0.168
6,CGTGAACA,0.00947
7,CTCTAGCA,-0.0957
8,GCAAAGTA,0.113
9,AATTAAAC,0.377
10,GATCTCCA,-0.0356
11,GTTAATAA,0.329
12,ACTATCCC,-0.24
13,CGAAGAAC,0.145
14,AACCATAG,0.0244
15,AGCTCTGC,-0.255
16,GGTTAAAA,0.0924
17,ACAATCCG,0.0606
18,AGGAAATA,0.298
19,AATTCCGG,0.154
20,GAAAAAAA,0.37
21,GAGCGTTA,0.113
22,AATTTACG,0.232
23,ATGATCCG,0.412
24,CCAGAATA,0.0783
25,AATTTTTC,0.31

row,Sequence,PBM E-score
1,CACAATCG,0.0764
2,GTGTAAAC,-0.00524
3,AGGAATAA,0.364
4,AGTTTATA,0.215
5,GCGGATAC,0.0188
6,GTCAAGAA,0.146
7,GTAATTAC,0.218
8,GGCCTTGA,-0.0647
9,ATAAAGTG,0.244
10,CATTATTA,0.243
11,TATAAAAA,0.253
12,CGTCTGGC,0.0541
13,AAGATTTC,0.169
14,AACAATTA,0.366
15,ACCCTTCA,-0.0354
16,GGGAAAAA,0.453
17,CTTAAATA,0.114
18,ACATGACC,-0.186
19,AAACTACG,0.0517
20,AATCCACT,0.193
21,ACTATATC,0.229
22,CAAAATTC,0.308
23,CAAATCCG,0.0419
24,AACTCAAT,0.0866
25,AGTCTGTC,-0.0266

row,Sequence,PBM E-score
1,ATAGTAAT,0.346
2,CGAACAAC,0.077
3,AAAATCTG,0.235
4,CTTTAATA,0.227
5,AGTAGTTG,0.176
6,AGCAATGA,0.13
7,AATAAATC,0.263
8,GTAAACAC,0.0587
9,ATCTTCAG,0.185
10,AAATAAGG,0.00755
11,CCGGAATA,0.412
12,CAATGCTA,0.115
13,TGGCCTAA,-0.088
14,ATAAAAAA,0.164
15,GATACCAC,0.066
16,AGTTTATC,0.363
17,AATTAGTC,0.212
18,CTGGAACA,0.31
19,GTGGAAAA,0.298
20,CAATTTAA,0.27
21,CCCTTACC,-0.131
22,CTAACGAA,0.0607
